# In ChEMBL document CHEMBL3988442, “University of Dundee, Small-Polar-MMV Screening Library” (2021):
# Hit rate of the full screen: of about 69,000 compounds, about 1,000 (1.4%) showed an effect of 50% or more. Only a selection was taken, and strong results are over-represented in it overall.
# Test system: Leishmania donovani
# Experiment: Leishmania intramacrophage assay
# Format: functional, organism-based
# Design: scale not given: in the data most compounds retested in dose-response had high values
compound,measurement,setting,value
Cc1ccc(C(=O)N2CCC3(CCC(=O)N(CC(N)=O)C3)CC2)cc1,Percent Effect,"30.3 µM, […]",-8.473%
CNC(=O)C1CN(Cc2ccc(C#N)cc2F)c2ccccc2O1 (stereo not drawn),Percent Effect,"30.3 µM, […]",34.5%
COc1cccc(OCC2CCCN(c3cc(C(N)=O)ccn3)C2)c1 (stereo not drawn),Percent Effect,"30.3 µM, […]",42.88%
c1cncc(-c2noc(CCNc3ncnc4c3CCNCC4)n2)c1,Percent Effect,"30.3 µM, […]",24.85%
COc1ncccc1C(=O)N1CC[C@]2(C[C@@H](Oc3cccnc3)CO2)C1.O=C(O)C(F)(F)F.O=C(O)C(F)(F)F,Percent Effect,"30.3 µM, […]",31.08%
Cl.c1cc(CC2CCCNC2)nc(NCCc2cnccn2)c1 (stereo not drawn),Percent Effect,"30.3 µM, […]",2.895%
CCn1c(N)nc2cc(C(=O)NCCc3ccccc3C)cnc21,Percent Effect,"30 µM, 30.03 µM",29.75%
Cc1nc(C)c(C)c(N2CCC(NCCOc3ccccc3)CC2)n1,Percent Effect,"30.3 µM, […]",58.55%
CNS(=O)(=O)c1ccc(CNC(=O)N(CC(C)C)C(C)C)cc1,Percent Effect,"30.3 µM, […]",-6.25%
CNC(=O)N1CC[C@@H]2CN(Cc3cccc(Cl)c3)S(=O)(=O)[C@@H]2CC1,Percent Effect,"30.3 µM, […]",7.409%
Cc1ccc(C(=O)N(CC2CCCO2)c2ccncc2)o1 (stereo not drawn),Percent Effect,"30.3 µM, […]",23.81%
c1cncc(-c2noc(CNc3ncnc4c3CCNCC4)n2)c1,Percent Effect,"30.3 µM, […]",35.11%
COc1cc2nc(NCc3scnc3C)nc(N)c2cc1OC,Percent Effect,"30.3 µM, […]",62.63%
OC(CNc1ncnc2c1CCNCC2)C(F)(F)F (stereo not drawn),Percent Effect,"30.3 µM, […]",26.97%
O=C(Cc1cccs1)NC1CCN(c2cccc(F)c2)CC1,Percent Effect,"30 µM, 30.03 µM",26.53%
CCCc1cc(NCCCC2CCOC2)n2nccc2n1 (stereo not drawn),Percent Effect,"30.3 µM, […]",32.07%
CC(C)Cc1cc(CC2(NCc3ccco3)COC2)no1,Percent Effect,"30.3 µM, […]",63.35%
Cc1ccsc1CN(c1nc(CCN)nc2ccccc12)C1CC1,Percent Effect,"30.3 µM, […]",40.33%
COc1ncccc1C(=O)N1CCC2(CC1)CC(OC)CO2.O=C(O)C(F)(F)F (stereo not drawn),Percent Effect,"30.3 µM, […]",56.73%
c1nc2c(c(NC3COC4(CCCC4)C3)n1)CCNCC2 (stereo not drawn),Percent Effect,"30.3 µM, […]",-7.058%
CC(NCc1ccc(OCC(N)=O)cc1)c1ccc(Cl)cc1.Cl (stereo not drawn),Percent Effect,"30.3 µM, […]",32.34%
N[C@@H]1CCCN(C(=O)Cc2c[nH]c3ccccc23)[C@H]1c1ccccc1F,Percent Effect,"30.3 µM, […]",38.86%
Cc1nn(CCC#N)c(C)c1CCC(=O)N(C)Cc1ccc(F)cc1F,Percent Effect,"30.3 µM, […]",2.715%
CCOCCNc1nc(-c2ccncc2)nc2c1CCNCC2,Percent Effect,"30.3 µM, […]",-3.835%
COc1cc2nc(NCc3cc(C)on3)nc(N)c2cc1OC,Percent Effect,"30.3 µM, […]",-3.382%
COc1ccc(C)cc1NC(=O)Nc1cnc(N2CCN(C)CC2)nc1,Percent Effect,"30 µM, 30.03 µM",50.02%
O=C(c1ccc(-c2ccc(O)nc2)s1)N1CCCCCC1,Percent Effect,"30.3 µM, […]",19.86%
COCCN1CCC(Nc2ccc(C#N)cc2F)CC1,Percent Effect,"30.3 µM, […]",26.49%
O=c1[nH]ncc(NCCOc2ccc3c(c2)CCC3)c1Cl,Percent Effect,"30.3 µM, […]",53.95%
CCCc1ccc(C(C)Nc2ncnc3c2CCNC3)cc1 (stereo not drawn),Percent Effect,"30.3 µM, […]",81.31%
Cc1cc(C)c2ncc(C#N)c(NC3CCN(CC(N)=O)CC3)c2c1,Percent Effect,"30.3 µM, […]",5.1%
CNc1cc(CNC(=O)c2ccccc2)nc(-c2ccncc2)n1,Percent Effect,"30 µM, 30.03 µM",35.29%
Cc1ccccc1C(CNc1ncnc2c1CCNCC2)N(C)C (stereo not drawn),Percent Effect,"30.3 µM, […]",-7.029%
CNS(=O)(=O)c1ccc(CNC(=O)N(C)CC(O)COC)cc1 (stereo not drawn),Percent Effect,"30.3 µM, […]",11.97%
CNC(=O)c1nc(CC(=O)Nc2cccc(C(F)(F)F)c2)no1,Percent Effect,"30.3 µM, […]",-13.79%
CCc1nc(N)sc1C(=O)N1CCCC(CCc2ccccc2C)C1 (stereo not drawn),Percent Effect,"30 µM, 30.03 µM",59.23%
CC(C)N(C)C(=O)C1CSCN1S(=O)(=O)c1ccccc1F (stereo not drawn),Percent Effect,"30.3 µM, […]",51.74%
Cc1ccc2c(ccn2CC(=O)NC[C@@H]2CCCN3CCCC[C@H]23)c1,Percent Effect,"30 µM, 30.03 µM",26.96%
CO[C@H]1CCN(Cc2ccoc2)C[C@@H]1Cc1ccccc1.O=C(O)C(F)(F)F,Percent Effect,"30.3 µM, […]",25.61%
COc1c(C)cnc(CSc2nnc(NC3CC3)s2)c1C,Percent Effect,"30.3 µM, […]",13.54%
O=C(NCC(=O)N1CCCC(c2ccccc2)CC1)c1ccoc1 (stereo not drawn),Percent Effect,30 µM,24.45%
O=C([C@H]1CCCO1)N1CCc2ncc(CN3CCOCC3)n2CC1,Percent Effect,"30.3 µM, […]",32.4%
Cc1cnn(CC(C)NCc2ccc(OCC(N)=O)cc2)c1 (stereo not drawn),Percent Effect,30 µM,8.68%
Cc1ccc2[nH]c(CN3CC[C@@H](N4CCN(C)CC4)[C@H](O)C3)c(C)c2c1,Percent Effect,"30.3 µM, […]",23.41%
Cc1c(CN2CC[C@@H](N3CCC(O)CC3)[C@H](O)C2)[nH]c2ccc(F)cc12,Percent Effect,"30.3 µM, […]",26.65%
Cc1c(CN2CC[C@@H](N3CCC(O)CC3)[C@H](O)C2)[nH]c2ccc(Cl)cc12,Percent Effect,"30.3 µM, […]",82.7%
O=C(c1ccc(S(=O)(=O)NCc2ccon2)cc1)N1CCOCC1,Percent Effect,"30.3 µM, […]",0.2735%
Cc1nc[nH]c1-c1c(-c2ccccc2)ncn1C1CCNC1 (stereo not drawn),Percent Effect,"30.3 µM, […]",-1.128%
CCOc1ccc(-c2c(-c3ccccc3)ncn2C2CCNC2)cn1 (stereo not drawn),Percent Effect,"30.3 µM, […]",76.3%
Oc1ccc(-c2c(-c3ccccc3)ncn2C2CCNC2)cc1 (stereo not drawn),Percent Effect,"30.3 µM, […]",-26.99%
Cc1nc(C)n(CC2CCCN(c3ncnc4[nH]ccc34)C2)n1 (stereo not drawn),Percent Effect,"30 µM, 30.03 µM",52.77%
Cc1nc(C)n(CC2CN(c3ncnc4[nH]ccc34)CCO2)n1 (stereo not drawn),Percent Effect,"30 µM, 30.03 µM",-5.028%
Cc1nc(C)n(CC2CCCN(c3ncnc4c3CCC4)C2)n1 (stereo not drawn),Percent Effect,"30 µM, 30.03 µM",28.07%
Cc1nc(C)n(CC2CCCN(c3ncnc4ccsc34)C2)n1 (stereo not drawn),Percent Effect,"30 µM, 30.03 µM",35.24%
CCc1nc(CN2CCCN(c3ncnc4ccccc34)CC2)no1,Percent Effect,"30 µM, 30.03 µM",55.68%
Cc1nc(CN2CCN(c3ncnc4ccccc34)CC2)no1,Percent Effect,"30.3 µM, […]",19.7%
Cc1nc(C)n(CC2CCCN(c3ncnc4sccc34)C2)n1 (stereo not drawn),Percent Effect,"30 µM, 30.03 µM",-10.34%
CCc1nc(CN2CCCN(c3ncnc4ccsc34)CC2)no1,Percent Effect,"30.3 µM, […]",27.83%
Cc1nc(C)n(CC2CCCN(c3ncnc4ccccc34)C2)n1 (stereo not drawn),Percent Effect,30 µM,54.57%
COCC1CN(C(=O)COc2ccccc2C)Cc2ncn(C)c21.O=C(O)C(F)(F)F (stereo not drawn),Percent Effect,"30.3 µM, […]",12.02%
Cc1ccc(CN2CCn3c(COc4cccnc4)cnc3C2C)o1.O=C(O)C(F)(F)F.O=C(O)C(F)(F)F (stereo not drawn),Percent Effect,"30.3 µM, […]",-4.64%
CCCn1cc(C(=O)N[C@H]2CC[C@H](n3cnnc3)CC2)c(C)n1,Percent Effect,"30.3 µM, […]",11.19%
O=C(O)C(F)(F)F.O=S(=O)(c1cccs1)N1CC[C@H]2[C@H]1CCN2c1ncccn1,Percent Effect,"30.3 µM, […]",-1.813%
